Assay [1] in a line: Quantitative High-Throughput drug screen in 47 multiple myeloma cell lines against the NCATS MIPE library collection: PCM6_Riken cell viability assay (AID 1919870). Note: nearly all actives have a fitted effect of over 30% in size. The note with it: CellTiter-Glo ATP, 48 h; series mostly up to 45.8 µM. In outline: (§1)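 ATP-based CellTiter-Glo luminescence after 48 h drug exposure (37 °C, 5% CO2) of 500 myeloma cells per well. DMSO-only wells set 100% viability, media-only wells 0%; MIPE 4.0 library added by pin tool.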
On the technique in general: Cellular ATP, detected with luciferase, serves as a proxy for viable cell number.

The nature of assay [2]: Quantitative High-Throughput drug screen in 47 multiple myeloma cell lines against the NCATS MIPE library collection: RPMI8226_ATCC cell viability assay (AID 1919871). Note: nearly all actives have a fitted effect of over 30% in size. The note with it: RPMI8226 myeloma viability, CellTiter-Glo ATP luminescence, 48 h; series mostly up to 45.8 µM. In outline: as §1
Assay [3] can be described thus: Quantitative High-Throughput drug screen in 47 multiple myeloma cell lines against the NCATS MIPE library collection: OPM2_DSMZ cell viability assay (AID 1919872). Note: nearly all actives have a fitted effect of over 30% in size. Particulars: OPM2 myeloma viability, CellTiter-Glo ATP luminescence, 48 h; series mostly up to 45.8 µM. In outline: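 Steps: seed 500 cells per well; pin-transfer MIPE 4.0 library; incubate 48 h at 37C, 5% CO2, humidified; add CellTiter-Glo, 5 min room temperature; read luminescence.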

Assay [4] in a line: Quantitative High-Throughput drug screen in 47 multiple myeloma cell lines against the NCATS MIPE library collection: KMS11_JCRBsus cell viability assay (AID 1919873). Note: nearly all actives have a fitted effect of over 50% in size. The note with it: KMS11 myeloma viability, CellTiter-Glo ATP luminescence, 48 h; series mostly up to 45.8 µM. In outline:
as §1

Assay [5] can be described thus: Quantitative High-Throughput drug screen in 47 multiple myeloma cell lines against the NCATS MIPE library collection: KMS28BM_JCRB cell viability assay (AID 1919874). Note: nearly all actives have a fitted effect of over 35% in size. The note with it: CellTiter-Glo ATP, 48 h; series mostly up to 45.8 µM. In outline: as §1
A short description of assay [6]: Quantitative High-Throughput drug screen in 47 multiple myeloma cell lines against the NCATS MIPE library collection: PE2_PLB cell viability assay (AID 1919869). Note: nearly all actives have a fitted effect of over 35% in size. The note with it: PE2_PLB myeloma cells viability, ATP luminescence, 48 h; series mostly up to 45.8 µM. In outline:
as §1

SMILES strings stand for the structures. Inconclusive results are not listed. Activity calls are given as the source filed them. Calls come from the whole dose curve; as a rule, active = well fitted cell-killing curve with a large enough effect; inconclusive = small, poorly fitted or top-dose-only effect, or effect the other way; inactive = no such curve, though single readings can be large or run the other way.
Potency is the fitted concentration of half-maximal effect.

For `CC(=O)Oc1ccccc1C(=O)O`, the Potency in assay [1] is 5.26 µM (active); in assay [4] it was 10.5 µM (active); in assay [5] it was 9.35 µM (active). Also, the Potency result in assay [2] and in assay [3] was “inactive” in each case.

Regarding `CCn1c(-c2nonc2N)nc2cnc(Oc3cccc(NC(=O)c4ccc(OCCN5CCOCC5)cc4)c3)cc21`, the Potency in assay [6] is 10.5 µM (active); in assay [4] it was 11.8 µM (active); in assay [5], 5.26 µM (active).

For `Clc1cccc(Cl)c1NC1=NCCN1`, the Potency result in assay [6], in assay [3] and in assay [5] was “inactive” in each case.

In the case of `O=C1CCc2cc(OCCCCc3nnnn3C3CCCCC3)ccc2N1`, the Potency result in assay [1], in assay [3], in assay [4] and in assay [5] was “inactive” each time.

As for `Nc1cccc(S(=O)(=O)N2CCCN(S(=O)(=O)c3ccc4c(c3)OCCO4)CC2)c1`, the Potency result in assay [3] and in assay [5] was “inactive” each time.

As for `C#Cc1cccc(Nc2ncnc3cc(OCCOC)c(OCCOC)cc23)c1`, in assay [3], the Potency result was “inactive”. Besides, the Potency in assay [5] is 0.833 µM (active).

Regarding `Cc1ccc(N(CC2=NCCN2)c2cccc(O)c2)cc1`, the Potency result in assay [1] is “inactive”. The Potency in assay [4] was 18.7 µM (active).

Consider `CCCS(=O)(=O)Nc1ccc(F)c(C(=O)c2c[nH]c3ncc(Cl)cc23)c1F`, for which the Potency in assay [1] was 11.8 µM (active); in assay [4] it was 26.4 µM (active). Further, the Potency result in assay [3] is “inactive”.

On to `CCOC(=O)N1CCC(=C2c3ccc(Cl)cc3CCc3cccnc32)CC1`, for which the Potency result in assay [1] was “inactive”. Besides, the Potency is 20.9 µM (active) in assay [4] and 23.5 µM (active) in assay [5].

In the case of `CCOc1cc(C=C2C(=O)N(c3ccccc3)N=C2C)cc(Cl)c1OCC(=O)OC`, the Potency result in assay [2], in assay [3], in assay [4] and in assay [5] was “inactive” in each case.

Consider `NCCc1ccc(O)c(O)c1`, for which the Potency was 18.7 µM (active) in assay [2], 13.2 µM (active) in assay [3] and 9.35 µM (active) in assay [4]. Besides, the Potency result in assay [5] was “inactive”.

With `COc1ccc(-c2c(-c3ccc(O)cc3O)n[nH]c2C)cc1`, the Potency entry in assay [2] and in assay [3] was “inactive” throughout. Besides, the Potency in assay [4] is 48.1 µM (active).

`CCc1cncnc1N1CCN(Cc2nc3ccc(C(F)(F)F)cc3[nH]2)CC1`: the figures for the Potency in assay [3], in assay [4] and in assay [5] were 9.35 µM (active), 11.8 µM (active) and 23.5 µM (active), respectively.

Take `C[C@]1(c2nc3c(C(N)=O)cccc3[nH]2)CCCN1`: the Potency entry in assay [3] is “inactive”.

As to `Nc1nccc(-c2ccc3noc(-c4ccc(Cl)cc4)c3c2)n1`, the Potency result in assay [2], in assay [3], in assay [4] and in assay [5] was “inactive” throughout.

As for `COc1cc(F)c(F)c(Nc2ccc(I)cc2F)c1NS(=O)(=O)C1(C[C@H](O)CO)CC1`, the values for the Potency in assay [2], in assay [4] and in assay [5] were 10.5 µM (active), 16.6 µM (active) and 20.9 µM (active), respectively. For the same molecule, in assay [3], the Potency entry is “inactive”.

Regarding `COc1ccccc1-c1cccc(-c2c(O)c3cc(C#N)c(Cl)cc3[nH]c2=O)c1`, the Potency entry in assay [2] and in assay [3] was “inactive” throughout.

On to `O=S(=O)(N=Cc1c(O)ccc2ccccc12)c1cccs1`, for which the Potency result in assay [3] is “inactive”.

`Cc1cc(-c2ccc(CC(=O)Nc3ccc(-c4cccnc4)cc3)cc2)ccn1`: the Potency in assay [2] is 5.9 µM (active); in assay [4] it was 20.9 µM (active). Besides, in assay [3], the Potency result is “inactive”.

Consider `O=c1[nH]c(-c2ccc(C(F)(F)F)cc2)nc2c1CSCC2`, for which the Potency entry in assay [3], in assay [4] and in assay [5] was “inactive” in each case.

With `Cc1cnc(NC(=O)C2=C(O)c3ccccc3S(=O)(=O)N2C)s1`, the Potency entry in assay [2], in assay [3], in assay [4] and in assay [5] was “inactive” each time.
